Assay results from PubChem BioAssay AID504467 (National Center for Advancing Translational Sciences (NCATS), 2011).
About 7,700 (2.3%) of roughly 330,000 compounds were called active. Another 26% or so got no clear call; they are omitted. The entries come from a sample that favours actives as a whole. Values without a mark were called inactive. Calls come from the whole dose curve; as a rule, active = well fitted inhibition curve with a large enough effect; inconclusive = small, poorly fitted or top-dose-only effect, or effect the other way; inactive = flat fitted curve, though single readings scatter.

experiment: qHTS screen for small molecules that inhibit ELG1-dependent DNA repair in human embryonic kidney (HEK293T) cells expressing luciferase-tagged ELG1; details: HEK293T ELG1-luciferase reporter, luminescence, 16 h, DNA damage induced by 5-fluorouridine; series mostly up to 46.1 µM; activity change, negative = inhibition: at the top concentration; note: nearly all actives have a fitted effect of over 55% in size
In short: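 5-Fluorouridine DNA damage + compound/DMSO, 2,000 cells/well, 16 h, 37 °C/5% CO2. ONE-Glo, 30 min RT, luminescence. Readout = decrease in reporter signal.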
% is set by controls: 0 for no effect and ±100 for the full control effect; potency is the fitted concentration of half-maximal effect.

Compound	activity change, negative = inhibition [%]	Potency
COc1ccccc1N1CCN(C(=O)c2cc(-c3ccc(Cl)c(Cl)c3)on2)CC1	22.4	–
COc1cc(SC)ccc1C(=O)N(Cc1ccccc1)c1ccccc1	-10.4	–
COc1ccc(C(=O)NC(=S)Nc2ccccc2N2CCN(S(C)(=O)=O)CC2)cc1OC	–	14.6 µM (active)
NC(=O)c1cc(S(=O)(=O)NCCCc2ccco2)cs1	0.127	–
CCN(CC)c1ccc(/C=N/NC(=O)c2cnccn2)c(O)c1	–	1.46 µM (active)
CCC(C)(C)n1nnnc1C(c1ccccc1OC)N1CCSCC1 (centres undefined)	0.736	–
Cc1ccc(-c2cc(C(=O)NC3CCN(Cc4ccccc4)CC3)c3ccccc3n2)cc1	11.4	–
O=C(Nc1ccccc1-c1ccccc1)c1cccs1	4.08	–
CSc1ncccc1C(=O)NCC(c1ccco1)N1CCCCC1 (centres undefined)	13.9	–
Cc1cccc(/C=N/NC(=O)CNc2cccc3ccccc23)n1	22.4	–
O=c1ccc2c(-c3ccccc3S(=O)(=O)O)c3ccc(O)c(O)c3oc-2c1O	–	35.5 µM (active)
CS(=O)(=O)N1CCN(C(=O)c2cc3ccccc3oc2=O)CC1	9.01	–
Cc1ccc(OCC(=O)Nc2ccc(N3CCN(C(=O)c4ccco4)CC3)cc2)c(C)c1	–	10.3 µM (active)
Cc1ccc(C(=O)Nc2ncccc2C)cc1S(=O)(=O)N1CCOCC1	17.9	–
COc1ccc(NS(=O)(=O)c2ccc(C)c(C(=O)N(C)Cc3ccc(OC)cc3OC)c2)cc1	-22.6	–
Cc1cc(C)n(-c2nc(C(F)(F)F)nc3ccccc23)n1	-2.14	–
Cc1ccc(C2=NN(C(=O)COc3ncnc4ccccc34)C(c3ccco3)C2)cc1 (centres undefined)	6.64	–
Cc1ccc(OCCC(=O)OCC(=O)N2c3ccccc3NC(=O)C2(C)C)cc1	0.622	–
CCCSc1ccc([C@H]2N[C@@](Cc3ccccc3)(C(=O)OC)[C@H]3C(=O)N(C)C(=O)[C@@H]23)cc1	-4.02	–
Cc1ccc2[nH]c(=O)c(CN(CCCN(C)C)C(=O)Nc3cccc(Cl)c3)cc2c1	0	–
Cn1nccc1C(=O)N1CCCC(C(=O)c2ccc(Oc3ccccc3)cc2)C1 (centres undefined)	-11	–
Cc1nn(CC(=O)Nc2nc3ccccc3s2)c(C)c1[N+](=O)[O-]	19.8	–

Compound	activity change, negative = inhibition [%]	Potency
CN(C)CCCN(C(=O)c1ccc(S(=O)(=O)N2CCCc3ccccc32)cc1)c1nc2ccc(F)cc2s1	0	–
Cc1cccc(N(Cc2ccccc2)C(=O)c2ccccc2F)c1	-11.6	–
CCc1ccc(NC(=O)CSc2nc3ccccc3c(=O)n2CCN2CCOCC2)cc1	–	23.1 µM (active)
COc1ccc(NS(=O)(=O)c2ccc(Oc3c(C#N)cccc3C#N)cc2)cc1	–	2.31 µM (active)
CC(C)C(NC(=O)c1c(F)cccc1F)C(=O)NNC(=O)c1ccccc1 (centres undefined)	16.2	–
CCc1nn(CCCC(=O)Nc2ccc(C)cc2C)c(=O)c2cc3occc3n12	2.59	–
CNC(=O)c1ccsc1NC(=O)c1ccc(S(=O)(=O)N2CCc3ccccc32)cc1	–	18.4 µM (active)
O=C(COc1ccc([N+](=O)[O-])cc1Cl)Nc1ccc2[nH]c(=O)[nH]c2c1	-1.89	–
Clc1cccc(-c2nc3nc4ccccc4nc3n2Cc2ccco2)c1	-13.2	–
Cc1ccccc1C(=O)N1CCN(c2ccc(NC(=O)c3cccs3)cc2)CC1	–	9.2 µM (active)
COc1cccc(/C=C2\Sc3ccc(C(=O)NCC4CCCO4)cc3N(C)C2=O)c1 (centres undefined)	–	20.6 µM (active)
Cc1ncn(C23CC4CC(CC(O)(C4)C2)C3)n1	3.68	–
CN(CCNC(=O)c1cc2c(-c3ccccc3F)nn(C)c2s1)C1CCCCC1	-7.81	–
c1csc(CN2CCN(Cc3cccs3)C2c2cccs2)c1	12.2	–
Cc1ccc(NS(=O)(=O)c2ccc(F)cc2)nc1	-1.5	–
Cc1ccc(S(=O)(=O)Nc2nc(CN3CCOCC3)nc3sc(C)c(C)c23)cc1	16	–
Cc1cc(C)c(S(=O)(=O)N2CCC(C(=O)OCc3c(C)noc3C)CC2)c(C)c1	2.81	–
O=C(O)C(NS(=O)(=O)c1cccc2nsnc12)c1ccccc1 (centres undefined)	-7.45	–
CC(=O)Oc1ccc2c(=O)oc(-c3ccc([N+](=O)[O-])cc3)nc2c1	-0.71	–
Cc1c(C(=O)Nc2ccccc2Cl)oc2ccc(S(=O)(=O)N3CCC4(CC3)OCCO4)cc12	–	3.66 µM (active)
COc1ccccc1/C=N\Nc1cc(C)nc(-n2nc(C)cc2C)n1	–	23.1 µM (active)
CC(=O)NC12CC3CC(C1)CC(C(=O)N1CCN(S(=O)(=O)c4cccs4)CC1)(C3)C2	-2.67	–

Compound	activity change, negative = inhibition [%]	Potency
CC[C@]12c3[nH]c4ccc(Cl)cc4c3CCN1C(=O)[C@@H](CC(=O)NCCCOC)C[C@@H]2C(=O)N1CCN(C(=O)c2ccco2)CC1	0.426	–
CC(=O)c1cccc(OCC(=O)OCC(=O)Nc2cc(S(=O)(=O)N3CCCCC3)ccc2C)c1	1.04	–
CN(CC(=O)NCCc1ccc(S(N)(=O)=O)cc1)CC(=O)Nc1ccc(F)c(F)c1F	6.42	–
CCc1cc2c(NC(Cc3ccccc3)C(=O)O)ncnc2s1 (centres undefined)	2.07	–
CCN(c1ccccc1)S(=O)(=O)c1cccc(C(=O)O)c1	0.0915	–
CC1CC(=O)Nc2ccccc2N1C(=O)COc1ccc2cc(Br)ccc2c1 (centres undefined)	-1.49	–
Cc1noc(C)c1C(=O)OCC(=O)/C=C1\N(C)c2ccccc2C1(C)C	10.3	–
Cc1cc2oc(=O)cc(CN(C)Cc3ccc(OC(F)F)cc3)c2cc1Cl	-14.2	–
COC(=O)[C@@]12CCCN1[C@H](c1ccc(-c3ccc(F)cc3)c(OC)c1)[C@H]1C(=O)N(C)C(=O)[C@H]12	-0.867	–
COC(=O)c1noc(C)c1-c1ccnn1C(=O)c1ccc(Cl)cc1	3.21	–
CCC1(C)NC(=O)N(CC(=O)N2CCN(c3cccc(Cl)c3)CC2)C1=O (centres undefined)	-7.61	–
CC1CCCCN1S(=O)(=O)CCNC(=O)c1ccccc1 (centres undefined)	10.3	–
COc1ccccc1S(=O)(=O)NCc1ccc(C(=O)N(C)Cc2ccc(F)cc2)cc1	-22	–
CCn1c(SCC(=O)NNC(=O)c2ccc(OC)cc2)nnc1C(C)C	0	–
CN(CC(=O)Nc1ccc(Cl)cc1)CC(=O)Nc1cccc2ccccc12	1.03	–
CCn1cc(C(=O)NCCO)c(=O)c2cc(F)c(N3CCN(C)CC3)cc21	12.3	–
CC1CCCCN1S(=O)(=O)c1ccc(S(=O)(=O)N(CC(=O)Nc2ccccc2)Cc2cccs2)cc1 (centres undefined)	–	18.4 µM (active)
CCOC(=O)C1CCN(S(=O)(=O)c2c(C)noc2C)CC1	15.1	–
CC(NC(=O)COC(=O)CCC(=O)c1ccc(Cl)cc1)c1ccccc1 (centres undefined)	2.29	–
O=C(CC(=O)Nc1ccc(Cl)c(Cl)c1)N/N=C/c1ccc(O)cc1	-5.06	–
